This note sets out measurements from PubChem BioAssay (NCATS).

Several values for one entry are separate records, joined by “and”; a condition that tells them apart may be missing. Identical values can stand only once. A number with no mark means an inactive call. Results filed as inconclusive are left out. Activity calls are given as the source filed them. Unless noted, calls follow the shape of the dose curve; as a rule, active = well fitted curve in the direction sought with a large enough effect; inconclusive = small, poorly fitted or top-dose-only effect, or another doubt; inactive = no such curve, though single readings can be large; an effect the other way counts as inactive or inconclusive.

For test [1], the target named is DNA repair nuclease/redox regulator APEX1 (Homo sapiens) (UniProt P27695). The test is described as follows: qHTS Validation Assay for Inhibitors of the Human Apurinic/apyrimidinic Endonuclease 1 (APE1) (AID 1705;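 also: TAMRA fluorescence gain over two minutes as APE1 cuts a quenched THF abasic duplex; series mostly up to about 57 µM; % is scaled to controls: 0 for no effect and ±100 for the full control effect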). The method, boiled down:
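Substrate: 50 nM final fluorophore/quencher THF-abasic duplex. Enzyme preincubated with compounds 15 min, RT. Progress derived from fluorescence difference, third minus first kinetic read.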

Test [2] in a line: qHTS for differential inhibitors of proliferation of Plasmodium falciparum line 7G8 (AID 1815).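 Also: parasite growth measured after three days of incubation.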 Also: potency is read from the fitted curve at half-maximal effect. Background: In qHTS, concentration-response curves come from the screen itself.
A short description of test [3]: qHTS for differential inhibitors of proliferation of Plasmodium falciparum line GB4 (AID 1816).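 Also: parasite growth measured after 72 h incubation.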 Also: potency is read from the fitted curve at half-maximal effect. Conditions: Potency: Plasmodium falciparum GB4 proliferation inhibition.
Test [4] can be described thus: qHTS for differential inhibitors of proliferation of Plasmodium falciparum line 3D7 (AID 1876). Also: potency is read from the fitted curve at half-maximal effect.
Test [5] can be described thus: qHTS for differential inhibitors of proliferation of Plasmodium falciparum line D10 (AID 1877).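 Also: parasites grown with compound for 72 h before DNA staining.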 Also: potency is read from the fitted curve at half-maximal effect.
The nature of test [6]: qHTS for differential inhibitors of proliferation of Plasmodium falciparum line Dd2 (AID 1882). Also: nearly all actives have a fitted effect of over 65% in size. Also: potency is read from the fitted curve at half-maximal effect. Conditions: Potency: Plasmodium falciparum Dd2 proliferation inhibition. The essentials: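 Dd2-infected erythrocytes (0.3% parasitemia, 2.5% hematocrit final) incubated with compound 72 h at 37 C, 5% CO2; lysed with saponin/Triton buffer containing SYBR Green I, incubated overnight in the dark, then read by fluorescence (485/535 nm). Normalized to 0.29 uM artemisinin and DMSO.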

Test [7] in a line: qHTS for differential inhibitors of proliferation of Plasmodium falciparum line W2 (AID 1883).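 Also: potency is read from the fitted curve at half-maximal effect; parasites grown with compound for 72 h before lysis and staining.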 Conditions: Potency: Plasmodium falciparum W2 proliferation inhibition.
Test [8] can be described thus: qHTS for differential inhibitors of proliferation of Plasmodium falciparum line HB3 (AID 1886).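 Also: parasites grown with compound for 72 h before SYBR Green readout.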 Also: potency is read from the fitted curve at half-maximal effect. Particulars: Potency: Plasmodium falciparum HB3 proliferation inhibition.
Test [9] addresses Ferritin light chain (Equus caballus) (UniProt P02791). In words: qHTS Validation Assay for Identification of Novel General Anesthetics (AID 2323). Also: series mostly up to about 77 µM; % is scaled to controls: 0 for no effect and ±100 for the full control effect. The essentials: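 Normalized fluorescence response, scaled between free 1-AMA and 1-AMA/apoferritin complex, fitted to a four-parameter Hill equation for concentration-effect values. Binding mix: 10 uM horse-spleen apoferritin, 50% saturated 1-AMA in PBS; read 380/535 nm after 10 min.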

Test [10] addresses ATP-dependent DNA helicase Q1 (Homo sapiens) (UniProt P46063). The test is described as follows: qHTS Validation Assay for Inhibitors of RecQ-Like Dna Helicase 1 (RECQ1) (AID 2353).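 Also: plate controls were DMSO vehicle for no effect and enzyme-free control for full effect.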 The method, boiled down:
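50 nM RECQ1T1 preincubated 15 min with compound in Tris pH 8.0 buffer with MgCl2, DTT, Tween-20 and 2.5 ug/ml poly(dI-dC); started with 200 nM TAMRA/BHQ-2 forked duplex and 2 mM ATP. Unwinding read as fluorescence (525/598 nm), two reads 2 h apart.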

Test [11] is described as follows: Quantitative high throughput screen for delayed death inhibitors of the malarial parasite plastid, 96 hour incubation (AID 488745). Also: nearly all actives have a fitted effect of over 70% in size. Also: potency is read from the fitted curve at half-maximal effect. The method, boiled down: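 Luciferase-expressing P. falciparum in erythrocytes (2% hematocrit, 0.1% parasitemia) incubated with compound for 96 h at 37 C, 5% CO2, in RPMI 1640 with 0.5% Albumax. Growth inhibition read as decreased luminescence.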

In test [12] the target is Transient receptor potential cation channel subfamily V member 1 (Homo sapiens) (UniProt Q8NER1). In words: HTS Assay for Compounds that Act as Enhancers of the Vanilloid Receptor 1 (AID 488979). Also: 0% is about no effect. The essentials:
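Calcium influx kinetics via Fluo-8 (480/520 nm) in TRPV1-expressing cells, 2000/well cultured overnight at 35.5C. Compound-alone read 3 min (agonist phase), followed by EC20 capsaicin challenge for 2 min (enhancer phase).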

Test [13] addresses Thyrotropin receptor (Homo sapiens) (UniProt P16473). In words: qHTS Assay for Antagonists of the Thyroid Stimulating Hormone Receptor (AID 488980). Also: series mostly up to about 58 µM; 0% is about no effect. The method, boiled down:
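Inhibition of TSH-stimulated cAMP accumulation was quantified by homogeneous time-resolved FRET in TSHR-transfected HEK293 cells. Agonist: TSH, 4 nM final (EC80).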

The target of test [14] is Thyrotropin-releasing hormone receptor (Homo sapiens) (UniProt P34981). In words: qHTS for Small Molecule Agonists and Allosteric Enhancers of Human TRH Receptor: Validation Screen for Agonists (AID 493127;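 active = calcium activation more than 3 SD above the typical response in the agonist read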; also: 0% is about no effect). Particulars: TRH receptor agonist cell assay; at 2 µM; hits give high values. The essentials:
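TRHR cells loaded with fluo-8 calcium dye; FDSS kinetic fluorescence (Ex 480/Em 530) read at 1 s/cycle after 23 nL compound addition. Agonist-mode calcium response recorded before the 10 nM TRH (EC20) addition.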

Test [15] addresses Galactokinase (Homo sapiens) (UniProt P51570). In words: qHTS Validation Assay for Inhibitors of Human Galactokinase (GALK) (AID 493189). Also: 0% is about no effect. The method, boiled down:
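Enzyme activity is inferred from ATP consumption: human GALK phosphorylates galactose (100 uM) using 35 uM ATP for 1 h at room temperature, and luciferase-based Kinase-Glo Plus reports unconsumed ATP.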

The target in test [16] is Voltage-gated inwardly rectifying potassium channel KCNH2 (Homo sapiens) (UniProt Q12809). In words: qHTS Assay for Small Molecule Inhibitors of the Human hERG Channel Activity (AID 588834).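 Also: top concentration of the series differs between compounds; % is scaled to controls: 0 for no effect and ±100 for the full control effect; lower thallium flux fluorescence means stronger hERG block; nearly all actives have a fitted effect of over 50% in size.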 The essentials: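 Blockade is seen as reduced FluxOR thallium-flux fluorescence in U2OS cells expressing hERG from a BacMam construct, in Opti-MEM with 2% FCS. Concentration-response data fitted to the Hill equation for AC50.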

Test [17] concerns the target Rap guanine nucleotide exchange factor 3 (Homo sapiens) (UniProt O95398). The test is described as follows: Confirmatory qHTS for agonist of cAMP-regulated guanine nucleotide exchange factor 3 (EPAC1) (AID 1645881). Also: nearly all actives have a fitted effect of over 75% in size. Also: potency is read from the fitted curve at half-maximal effect.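 As to activation: EPAC1 catalysed release of BODIPY-GDP from Rap1B seen as fluorescence loss; 100% = effect of cAMP agonist control.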
Test [18] in a line: Validation screen for inhibitors of Lassa infection (AID 463096; calls by dose curve; also: % is scaled to controls: 0 for no effect and ±100 for the full control effect).
In test [19] the target is Cytochrome P450 2C19 (Homo sapiens) (UniProt P33261). The test is described as follows: qHTS Assay for Inhibitors and Substrates of Cytochrome P450 2C19 (AID 899). Also: % is scaled to controls: 0 for no effect and ±100 for the full control effect; nearly all actives have a fitted effect of over 60% in size. The essentials: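 Reactions contain 5nM enzyme, 10uM Luciferin-H EGE (KM) and 50mM KPO4; compound preincubates 10 min at 37C, NADPH regeneration starts turnover for 60 min. Luminescence after detection reagent gives activity.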

Test [20] concerns the target DNA dC->dU-editing enzyme APOBEC-3G (Homo sapiens) (UniProt Q9HC16). In words: qHTS for inhibitors of Vif-A3G interactions: Validation (AID 588379). Also: 0% is about no effect. The method, boiled down: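 HeLa cells stably expressing Vif and A3G-eYFP, 700 cells/well, incubated overnight at 37 deg C, then exposed to compound overnight at 37 deg C. Inhibition of Vif-mediated degradation read as increased yellow fluorescence (Ex 488/Em 500-530) by laser-scanning cytometry.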

Sequence of Galactokinase (Homo sapiens) (P51570 whole entry, looked up): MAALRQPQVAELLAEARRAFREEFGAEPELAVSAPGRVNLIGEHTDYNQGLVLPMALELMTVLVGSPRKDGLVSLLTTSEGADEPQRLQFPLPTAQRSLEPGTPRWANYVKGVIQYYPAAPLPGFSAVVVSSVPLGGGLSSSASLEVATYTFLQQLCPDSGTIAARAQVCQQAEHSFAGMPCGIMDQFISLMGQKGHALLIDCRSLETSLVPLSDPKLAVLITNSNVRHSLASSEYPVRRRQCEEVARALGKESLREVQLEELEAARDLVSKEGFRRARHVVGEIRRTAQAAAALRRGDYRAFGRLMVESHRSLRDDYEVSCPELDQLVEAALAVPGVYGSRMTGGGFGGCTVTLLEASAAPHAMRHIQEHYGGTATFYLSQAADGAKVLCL
Sequence of Rap guanine nucleotide exchange factor 3 (Homo sapiens) (O95398 whole entry, looked up): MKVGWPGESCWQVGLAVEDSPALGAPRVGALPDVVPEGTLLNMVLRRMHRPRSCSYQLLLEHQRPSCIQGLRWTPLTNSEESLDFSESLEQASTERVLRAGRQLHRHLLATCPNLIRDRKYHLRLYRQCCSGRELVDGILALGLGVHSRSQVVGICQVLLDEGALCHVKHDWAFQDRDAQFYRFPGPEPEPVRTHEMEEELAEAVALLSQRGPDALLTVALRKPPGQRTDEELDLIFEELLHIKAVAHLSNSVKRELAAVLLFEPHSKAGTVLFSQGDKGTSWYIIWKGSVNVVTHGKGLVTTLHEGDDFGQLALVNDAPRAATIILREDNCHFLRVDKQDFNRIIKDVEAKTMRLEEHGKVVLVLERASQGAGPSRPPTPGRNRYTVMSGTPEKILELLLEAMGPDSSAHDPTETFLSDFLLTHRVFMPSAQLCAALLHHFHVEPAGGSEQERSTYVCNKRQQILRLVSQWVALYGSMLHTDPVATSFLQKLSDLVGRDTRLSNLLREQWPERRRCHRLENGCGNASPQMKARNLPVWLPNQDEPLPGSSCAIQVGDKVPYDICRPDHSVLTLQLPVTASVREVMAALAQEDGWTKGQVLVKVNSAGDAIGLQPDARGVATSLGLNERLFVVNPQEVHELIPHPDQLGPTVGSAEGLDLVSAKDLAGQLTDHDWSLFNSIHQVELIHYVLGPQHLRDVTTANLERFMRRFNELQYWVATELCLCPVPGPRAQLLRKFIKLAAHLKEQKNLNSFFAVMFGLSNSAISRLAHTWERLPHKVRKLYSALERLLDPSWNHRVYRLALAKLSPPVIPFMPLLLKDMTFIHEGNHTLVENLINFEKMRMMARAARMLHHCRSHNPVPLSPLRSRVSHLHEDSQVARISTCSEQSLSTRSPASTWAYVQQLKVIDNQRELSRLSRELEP
Sequence of Ferritin light chain (Equus caballus) (P02791 2-175 limits assumed): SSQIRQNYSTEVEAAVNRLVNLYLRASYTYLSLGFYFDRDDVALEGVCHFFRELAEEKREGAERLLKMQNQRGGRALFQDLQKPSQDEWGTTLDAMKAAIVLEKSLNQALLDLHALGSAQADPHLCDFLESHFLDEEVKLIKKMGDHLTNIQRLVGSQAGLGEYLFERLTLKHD
Sequence of Transient receptor potential cation channel subfamily V member 1 (Homo sapiens) (Q8NER1 whole entry, looked up): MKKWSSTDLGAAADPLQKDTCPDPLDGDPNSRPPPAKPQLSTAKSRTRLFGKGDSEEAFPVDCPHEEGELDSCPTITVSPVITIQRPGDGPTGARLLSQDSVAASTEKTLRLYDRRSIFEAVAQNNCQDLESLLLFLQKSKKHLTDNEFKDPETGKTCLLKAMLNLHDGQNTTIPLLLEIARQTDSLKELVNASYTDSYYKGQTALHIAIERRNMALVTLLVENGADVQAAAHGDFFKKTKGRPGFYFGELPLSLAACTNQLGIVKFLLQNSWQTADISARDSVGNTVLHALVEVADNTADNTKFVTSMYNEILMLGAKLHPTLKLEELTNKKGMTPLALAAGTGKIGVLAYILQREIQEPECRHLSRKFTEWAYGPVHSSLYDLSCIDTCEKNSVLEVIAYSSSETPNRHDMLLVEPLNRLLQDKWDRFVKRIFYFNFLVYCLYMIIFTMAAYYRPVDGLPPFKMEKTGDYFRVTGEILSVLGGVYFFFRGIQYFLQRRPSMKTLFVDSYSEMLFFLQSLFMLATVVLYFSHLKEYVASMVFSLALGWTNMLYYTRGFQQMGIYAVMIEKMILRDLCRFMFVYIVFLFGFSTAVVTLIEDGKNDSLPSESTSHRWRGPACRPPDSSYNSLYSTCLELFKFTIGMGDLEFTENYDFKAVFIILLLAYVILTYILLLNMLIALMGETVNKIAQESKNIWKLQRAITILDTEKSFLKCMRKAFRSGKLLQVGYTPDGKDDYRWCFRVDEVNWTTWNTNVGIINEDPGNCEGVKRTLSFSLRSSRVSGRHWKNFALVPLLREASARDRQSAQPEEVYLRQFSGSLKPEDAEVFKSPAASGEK
Sequence of ATP-dependent DNA helicase Q1 (Homo sapiens) (P46063 whole entry, looked up): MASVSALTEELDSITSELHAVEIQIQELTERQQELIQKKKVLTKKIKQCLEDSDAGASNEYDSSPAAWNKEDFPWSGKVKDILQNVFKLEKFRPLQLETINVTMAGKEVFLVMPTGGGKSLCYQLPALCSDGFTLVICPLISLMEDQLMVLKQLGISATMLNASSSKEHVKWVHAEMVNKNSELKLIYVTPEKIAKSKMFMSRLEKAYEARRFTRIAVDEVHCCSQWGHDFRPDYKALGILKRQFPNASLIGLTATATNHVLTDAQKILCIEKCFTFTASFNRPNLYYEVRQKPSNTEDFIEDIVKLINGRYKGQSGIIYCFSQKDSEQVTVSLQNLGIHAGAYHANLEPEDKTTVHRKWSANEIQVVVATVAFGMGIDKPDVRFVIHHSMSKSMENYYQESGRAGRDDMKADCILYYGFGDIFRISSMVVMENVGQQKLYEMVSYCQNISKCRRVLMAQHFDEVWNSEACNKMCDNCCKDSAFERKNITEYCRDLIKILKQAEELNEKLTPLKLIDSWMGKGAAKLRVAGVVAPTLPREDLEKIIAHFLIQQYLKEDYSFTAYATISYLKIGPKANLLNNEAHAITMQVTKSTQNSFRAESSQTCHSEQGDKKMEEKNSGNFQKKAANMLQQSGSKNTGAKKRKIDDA
Sequence of DNA dC->dU-editing enzyme APOBEC-3G (Homo sapiens) (Q9HC16 whole entry, looked up): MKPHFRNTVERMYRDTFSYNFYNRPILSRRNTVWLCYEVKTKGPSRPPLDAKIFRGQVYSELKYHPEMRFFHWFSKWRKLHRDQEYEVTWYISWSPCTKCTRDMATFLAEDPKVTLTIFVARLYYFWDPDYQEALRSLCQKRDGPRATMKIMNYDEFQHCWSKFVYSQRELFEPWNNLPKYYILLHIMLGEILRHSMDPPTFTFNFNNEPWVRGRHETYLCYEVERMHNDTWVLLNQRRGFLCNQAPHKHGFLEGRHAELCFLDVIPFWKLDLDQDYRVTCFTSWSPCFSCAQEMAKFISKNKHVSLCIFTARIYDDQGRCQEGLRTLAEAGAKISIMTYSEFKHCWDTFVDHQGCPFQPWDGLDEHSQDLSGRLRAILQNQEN
Sequence of Voltage-gated inwardly rectifying potassium channel KCNH2 (Homo sapiens) (Q12809 whole entry, looked up): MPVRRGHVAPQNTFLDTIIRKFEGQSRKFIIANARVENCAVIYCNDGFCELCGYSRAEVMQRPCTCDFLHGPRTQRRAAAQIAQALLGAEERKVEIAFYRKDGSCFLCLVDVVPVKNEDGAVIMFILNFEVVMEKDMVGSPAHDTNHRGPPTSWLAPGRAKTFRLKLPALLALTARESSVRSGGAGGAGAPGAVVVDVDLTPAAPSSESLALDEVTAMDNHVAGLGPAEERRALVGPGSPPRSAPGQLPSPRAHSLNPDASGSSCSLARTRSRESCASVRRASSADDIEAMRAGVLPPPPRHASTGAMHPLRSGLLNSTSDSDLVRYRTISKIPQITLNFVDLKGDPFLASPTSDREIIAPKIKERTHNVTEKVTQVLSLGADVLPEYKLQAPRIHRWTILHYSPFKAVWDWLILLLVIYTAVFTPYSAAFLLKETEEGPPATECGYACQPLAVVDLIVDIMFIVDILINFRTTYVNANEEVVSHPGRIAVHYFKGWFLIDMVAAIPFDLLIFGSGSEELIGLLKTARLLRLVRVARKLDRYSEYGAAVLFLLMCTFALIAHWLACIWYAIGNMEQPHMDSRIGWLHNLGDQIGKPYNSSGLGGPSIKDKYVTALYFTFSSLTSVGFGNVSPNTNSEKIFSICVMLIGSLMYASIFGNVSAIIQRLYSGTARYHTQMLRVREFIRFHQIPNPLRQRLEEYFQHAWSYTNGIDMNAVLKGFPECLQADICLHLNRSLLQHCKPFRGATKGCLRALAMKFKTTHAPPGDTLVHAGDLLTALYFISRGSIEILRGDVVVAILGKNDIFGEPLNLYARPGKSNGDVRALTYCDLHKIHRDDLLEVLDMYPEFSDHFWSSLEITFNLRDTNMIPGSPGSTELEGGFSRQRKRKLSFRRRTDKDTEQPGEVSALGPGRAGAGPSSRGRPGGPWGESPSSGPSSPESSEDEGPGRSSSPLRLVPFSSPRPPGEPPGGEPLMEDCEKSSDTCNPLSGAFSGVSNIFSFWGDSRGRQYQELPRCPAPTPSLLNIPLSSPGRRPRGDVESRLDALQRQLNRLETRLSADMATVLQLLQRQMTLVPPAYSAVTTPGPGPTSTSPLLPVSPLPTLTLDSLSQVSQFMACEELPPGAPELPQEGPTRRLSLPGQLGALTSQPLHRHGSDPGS
Sequence of Thyrotropin-releasing hormone receptor (Homo sapiens) (P34981 whole entry, looked up): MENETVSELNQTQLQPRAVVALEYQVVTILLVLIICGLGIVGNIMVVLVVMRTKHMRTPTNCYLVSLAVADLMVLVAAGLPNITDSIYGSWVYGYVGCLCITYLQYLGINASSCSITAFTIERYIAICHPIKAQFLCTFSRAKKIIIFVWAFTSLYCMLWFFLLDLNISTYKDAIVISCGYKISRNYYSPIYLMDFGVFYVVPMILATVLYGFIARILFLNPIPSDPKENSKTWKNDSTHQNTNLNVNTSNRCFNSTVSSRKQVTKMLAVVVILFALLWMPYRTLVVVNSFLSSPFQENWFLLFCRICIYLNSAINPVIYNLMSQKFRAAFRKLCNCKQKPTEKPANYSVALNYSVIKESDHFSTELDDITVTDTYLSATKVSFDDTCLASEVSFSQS

As to `CC(C)[C@@]1(NC(=O)[C@@H]2C[C@@H]3c4cccc5[nH]cc(c45)C[C@H]3N(C)C2)O[C@@]2(O)C3CCCN3C(=O)[C@H](Cc3ccccc3)N2C1=O` (stereo partly drawn), the Potency entry in [1], in [9] and in test [16] was “inactive” in each case. The Potency in test [2] is 316 nM (active); in [3], 1.12 µM (active); in test [4], 1 µM (active); in test [5], 2.24 µM (active); in test [6], 1.41 µM (active); in test [7] it was 0.891 µM (active). Further, the Potency in test [8] is 0.891 µM (active); in test [11], 1.47 µM (active). Besides, the molecule was called inactive in test [10], in [12], in test [13] and in test [15]. Further, the activation in test [14] is 0.125%.
With `O=C1C=CC(=O)c2c(O)cccc21`, in test [17], the Potency entry was “inactive”.
Take `O=C(OC1CCN(CCCl)CC1)C(c1ccccc1)c1ccccc1`: the Potency result in test [1], in test [9], in [18], in [16] and in [17] was “inactive” in each case. In addition, the Potency in [2] was 7940 nM (active); in test [3], 5.62 µM (active); in [4], 12.6 µM (active); in test [5], 12.6 µM (active); in test [6], 7.08 µM (active); in [7], 2.24 µM (active). The Potency in test [8] was 11.2 µM (active). Further, the call in test [10], in test [12], in [13] and in [15] was inactive. Moreover, the activation in test [14] is -9.25%.
For the molecule `COc1ccc2c(c1O)-c1c(OC)c(OC)cc3c1[C@H](C2)N(C)CC3`, the Potency entry in test [19] is “inactive”. In addition, the call in [20] was inactive.
`COc1cc2c(cc1-c1cc3cc4ccoc4cc3oc1=O)OCO2`: the Potency entry in [17] was “inactive”.
For `C[C@]12CC[C@H](O)CC1=CCC1C2CC[C@]2(C)C(=O)CC[C@@H]12` (stereo partly drawn), the Potency entry in test [1], in test [2], in test [3], in test [4], in [5] and in [6] was “inactive” in each case. In addition, the Potency entry in test [8], in test [9], in test [18] and in [11] was “inactive” throughout. For the same molecule, the molecule was classed as inactive in test [10], in [12], in test [13], in test [15] and in test [20]. For the same molecule, in test [14], the activation is 0.438%.
For `COc1cc2c(cc1O)CC1c3c(cc(O)c(OC)c3-2)CCN1C` (stereo not drawn), the molecule was called inactive in test [20].
As to `CC(C)C[C@H]1C(=O)N2CCCC2[C@]2(O)O[C@](NC(=O)[C@@H]3C=C4c5cccc6[nH]c(Br)c(c56)C[C@H]4N(C)C3)(C(C)C)C(=O)N12` (stereo partly drawn), the Potency in [2] was 891 nM (active); in test [3], 1.78 µM (active); in [4], 2 µM (active); in [5], 2.51 µM (active); in test [6], 2 µM (active); in [7], 1.26 µM (active). For the same molecule, the Potency in test [8] is 1.58 µM (active). Further, the Potency entry in test [18] was “inactive”.
As to `c1ccc(N=Nc2ccccc2)cc1`, the Potency result in [16] was “inactive”.
Regarding `CNCC[C@@H](Oc1ccc(C(F)(F)F)cc1)c1ccccc1`, the Potency entry in [1] was “inactive”. Also, the Potency in test [7] was 4.47 µM (active).
For `CC1=NCCc2c1[nH]c1cc(O)ccc21`, the Potency result in [19] is “inactive”. The Potency in test [17] was 63 µM (active) and 28.1 µM (active) and 48.4 µM (active).
As to `CCCN(C/C=C\I)[C@@H]1CCc2ccc(O)cc2C1`, the molecule was classed as inactive in test [20].
